Results filed as inconclusive are left out. Activity calls are given as the source filed them. Calls come from the whole dose curve; as a rule, active = well fitted cell-killing curve with a large enough effect; inconclusive = small, poorly fitted or top-dose-only effect, or effect the other way; inactive = flat fitted curve, though single readings scatter.
Tests used:
Assay in all cases: Primary qHTS to identify gynecologic anti-cancer compounds using libraries of approved drugs and bioactive compounds (AID 1345084); note: nearly all actives have a fitted effect of over 55% in size
C33A = conditions: Gynecologic cancer cell panel viability, ATPlite luminescence, 48 h; series mostly up to 57.5 µM
In short: (§1)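 Cells, 1,000 per well, were allowed to settle for 16 h at 37 C before compound addition. Five concentrations were tested for 48 h, and viability was read by ATPlite luminescence after 15 min at room temperature.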

CAOV3 = conditions: Gynecologic cancer cell panel viability, ATPlite luminescence, 48 h; series mostly up to 57.5 µM
In short: as §1

CASKI = conditions: Gynecologic cancer cell panel viability, ATPlite luminescence, 48 h; series mostly up to 57.5 µM
In short: as §1

Es-2 = conditions: Gynecologic cancer cell panel viability, ATPlite luminescence, 48 h; series mostly up to 57.5 µM
In short: as §1

HeLa = conditions: Gynecologic cancer cell panel viability, ATPlite luminescence, 48 h; series mostly up to 57.5 µM
In short: as §1

Hek293T = conditions: Gynecologic cancer cell panel viability, ATPlite luminescence, 48 h, control line for the selectivity index; series mostly up to 57.5 µM
In short: as §1

JEG-3 = conditions: Gynecologic cancer cell panel viability, ATPlite luminescence, 48 h; series mostly up to 57.5 µM
In short: as §1

OV90 = conditions: Gynecologic cancer cell panel viability, ATPlite luminescence, 48 h; series mostly up to 57.5 µM
In short: as §1

PA-1 = conditions: Gynecologic cancer cell panel viability, ATPlite luminescence, 48 h; series mostly up to 57.5 µM
In short: as §1

SKOV3 = conditions: Gynecologic cancer cell panel viability, ATPlite luminescence, 48 h; series mostly up to 57.5 µM
In short: as §1

Tov-21-G = conditions: Gynecologic cancer cell panel viability, ATPlite luminescence, 48 h; series mostly up to 57.5 µM
In short: as §1

Tov112D = conditions: Gynecologic cancer cell panel viability, ATPlite luminescence, 48 h; series mostly up to 57.5 µM
In short: as §1
% is set by controls: 0 for no effect and ±100 for the full control effect.

C[C@@H]1O[C@@H](O[C@H]2[C@H](O[C@H]3[C@H](O[C@H]4CC[C@@]5(C)C(CC[C@]6(C)C5CC=C5[C@@H]7CC(C)(C(=O)O)C[C@@H](O)[C@]7(C)CC[C@]56C)[C@@]4(C)CO)O[C@H](C(=O)O)[C@@H](O)[C@@H]3O)O[C@H](CO)[C@H](O)[C@@H]2O)[C@H](O)[C@H](O)[C@H]1O (some centres undefined)
inactive: activity change, negative = cytotoxicity (C33A) 4.66% [at 11.6 µM] | activity change, negative = cytotoxicity (CAOV3) 15.7% [at 11.6 µM] | activity change, negative = cytotoxicity (CASKI) 2.76% [at 11.6 µM] | activity change, negative = cytotoxicity (Es-2) 6.95% [at 11.6 µM] | activity change, negative = cytotoxicity (HeLa) 4.42% [at 11.6 µM] | activity change, negative = cytotoxicity (Hek293T) -2.11% [at 11.6 µM] | activity change, negative = cytotoxicity (JEG-3) -9.71% [at 11.6 µM] | activity change, negative = cytotoxicity (OV90) 0.848% [at 11.6 µM] | activity change, negative = cytotoxicity (PA-1) 3.43% [at 11.6 µM] | activity change, negative = cytotoxicity (SKOV3) 5.26% [at 11.6 µM] | activity change, negative = cytotoxicity (Tov-21-G) 6.81% [at 11.6 µM] | activity change, negative = cytotoxicity (Tov112D) 9.62% [at 11.6 µM]

C[C@@H]1O[C@@H](O[C@H]2[C@H](O[C@H]3CO[C@@H](O[C@H]4CC[C@@]5(C)C(CC[C@]6(C)C5CC[C@]57OC[C@@]8(CC[C@](C)(CO)CC85)[C@H](O)C[C@]76C)C4(C)C)[C@H](O[C@@H]4O[C@H](CO)[C@@H](O)[C@H](O)[C@H]4O)[C@H]3O)O[C@H](CO)[C@@H](O)[C@@H]2O)[C@H](O)[C@H](O)[C@H]1O (some centres undefined)
inactive: activity change, negative = cytotoxicity (C33A) -5.68% [at 11.6 µM] | activity change, negative = cytotoxicity (CAOV3) -8.26% [at 11.6 µM] | activity change, negative = cytotoxicity (CASKI) -2.01% [at 11.6 µM] | activity change, negative = cytotoxicity (Es-2) -8.3% [at 11.6 µM] | activity change, negative = cytotoxicity (HeLa) 0% [at 11.6 µM] | activity change, negative = cytotoxicity (Hek293T) 0.0587% [at 11.6 µM] | activity change, negative = cytotoxicity (JEG-3) -0.317% [at 11.6 µM] | activity change, negative = cytotoxicity (OV90) 0.0764% [at 11.6 µM] | activity change, negative = cytotoxicity (PA-1) 4.72% [at 11.6 µM] | activity change, negative = cytotoxicity (SKOV3) 20.5% [at 11.6 µM] | activity change, negative = cytotoxicity (Tov-21-G) -1.65% [at 11.6 µM] | activity change, negative = cytotoxicity (Tov112D) -8.07% [at 11.6 µM]

C=C1CC23CC1(O)CCC2C1=CC2OC(=O)C(C)(C2O)C1C3C(=O)O (centres undefined)
inactive: Potency (C33A) | Potency (CAOV3) | Potency (CASKI) | Potency (Es-2) | Potency (HeLa) | Potency (Hek293T) | Potency (JEG-3) | Potency (OV90) | Potency (PA-1) | Potency (SKOV3) | Potency (Tov-21-G) | Potency (Tov112D)

CCOC(=O)c1c(C)nn(-c2cccc([N+](=O)[O-])c2)c1C
inactive: Potency (C33A) | Potency (CAOV3) | Potency (CASKI) | Potency (Es-2) | Potency (HeLa) | Potency (Hek293T) | Potency (JEG-3) | Potency (OV90) | Potency (PA-1) | Potency (SKOV3) | Potency (Tov-21-G) | Potency (Tov112D)

COc1ccc(C)c2sc(NC(=O)c3ccncc3)nc12
inactive: Potency (C33A) | Potency (CAOV3) | Potency (CASKI) | Potency (Es-2) | Potency (HeLa) | Potency (Hek293T) | Potency (JEG-3) | Potency (OV90) | Potency (PA-1) | Potency (SKOV3) | Potency (Tov-21-G) | Potency (Tov112D)

C/C(=C/CCC(CO)C1CCC2(C)C3CCC4C(C)(C)C(OC5OC(CO)C(O)C(O)C5O)CC(O)C45CC35CCC12C)COC1OC(CO)C(O)C(O)C1O (centres undefined)
inactive: Potency (C33A) | Potency (CAOV3) | Potency (CASKI) | Potency (Es-2) | Potency (HeLa) | Potency (Hek293T) | Potency (JEG-3) | Potency (OV90) | Potency (PA-1) | Potency (SKOV3) | Potency (Tov-21-G) | Potency (Tov112D)

OCc1ccccc1O[C@@H]1O[C@H](CO)[C@@H](O)[C@H](O)[C@H]1O
inactive: Potency (C33A) | Potency (CAOV3) | Potency (CASKI) | Potency (Es-2) | Potency (HeLa) | Potency (Hek293T) | Potency (JEG-3) | Potency (OV90) | Potency (PA-1) | Potency (SKOV3) | Potency (Tov-21-G) | Potency (Tov112D)

CC(C)CC(=O)OC[C@H]1O[C@@](COC(=O)CC(C)C)(O[C@H]2O[C@H](CO)[C@@H](O)[C@H](O)[C@H]2OC(=O)CC(C)C)[C@@H](OC(=O)CC(C)C)[C@@H]1O
inactive: Potency (C33A) | Potency (CAOV3) | Potency (CASKI) | Potency (Es-2) | Potency (HeLa) | Potency (Hek293T) | Potency (JEG-3) | Potency (OV90) | Potency (PA-1) | Potency (SKOV3) | Potency (Tov-21-G) | Potency (Tov112D)

O=C(c1ccccn1)c1cnn2c(-c3ccncc3)ccnc12
inactive: Potency (C33A) | Potency (CAOV3) | Potency (CASKI) | Potency (Es-2) | Potency (HeLa) | Potency (Hek293T) | Potency (JEG-3) | Potency (OV90) | Potency (PA-1) | Potency (SKOV3) | Potency (Tov-21-G) | Potency (Tov112D)

CC(=O)N1CCN(NC(=O)c2ccc(F)cc2)CC1
inactive: Potency (C33A) | Potency (CAOV3) | Potency (CASKI) | Potency (Es-2) | Potency (HeLa) | Potency (Hek293T) | Potency (JEG-3) | Potency (OV90) | Potency (PA-1) | Potency (SKOV3) | Potency (Tov-21-G) | Potency (Tov112D)

C=CC(C)(O)CC/C=C(\C)C(=O)OC1CC2(C(=O)O)CCC3(C)C(=CCC4C5(C)CCC(OC6OC(COC7OCC(O)C(O)C7O)C(O)C(OC7OCC(O)C(O)C7O)C6OC6OC(CO)C(O)C(O)C6OC6OCC(O)C(O)C6O)C(C)(C)C5CCC43C)C2CC1(C)C (centres undefined)
inactive: activity change, negative = cytotoxicity (C33A) 0.0336% [at 6.55 µM] | activity change, negative = cytotoxicity (CAOV3) 2.82% [at 6.55 µM] | activity change, negative = cytotoxicity (CASKI) 0.559% [at 6.55 µM] | activity change, negative = cytotoxicity (Es-2) 6.29% [at 6.55 µM] | activity change, negative = cytotoxicity (HeLa) 13.4% [at 6.55 µM] | activity change, negative = cytotoxicity (Hek293T) -1.17% [at 6.55 µM] | activity change, negative = cytotoxicity (JEG-3) -1.3% [at 6.55 µM] | activity change, negative = cytotoxicity (OV90) 0.467% [at 6.55 µM] | activity change, negative = cytotoxicity (PA-1) 9.33% [at 6.55 µM] | activity change, negative = cytotoxicity (SKOV3) -0.175% [at 6.55 µM] | activity change, negative = cytotoxicity (Tov-21-G) 1.97% [at 6.55 µM] | activity change, negative = cytotoxicity (Tov112D) 4.31% [at 6.55 µM]

Cc1c(CN(C)C(=O)/C=C/c2cnc3c(c2)CCC(=O)N3)oc2ccccc12
inactive: Potency (C33A) | Potency (CAOV3) | Potency (CASKI) | Potency (Es-2) | Potency (HeLa) | Potency (Hek293T) | Potency (JEG-3) | Potency (OV90) | Potency (PA-1) | Potency (SKOV3) | Potency (Tov-21-G) | Potency (Tov112D)

Source: PubChem BioAssay (NCATS)
